Structures are written as SMILES.

The assay has as its system HepG2. The experiment in a line: GSK_TCMDC: Percent inhibition of human HepG2 cell line. Test compounds present at 10uM. It counts as functional.
Regarding `O=C(c1c(-c2[nH]c3ccccc3c2C(=O)C(F)(F)F)[nH]c2ccccc12)C(F)(F)F`, the Inhibition (usually how much of the control response was suppressed) stood at 18%.
As for `FC(F)(F)c1ccc2[nH]c(-c3ccc(-c4ccc(CNCCc5ccncc5)cc4)cc3)nc2c1.O=C(O)C(F)(F)F`, the figure is 26%; as for `COC(=O)c1cccc(CNCc2ccc(-c3cccc(-c4nc5ccccc5[nH]4)c3)cc2)c1.O=C(O)C(F)(F)F`, 5%.
As for `CC(C)(C)c1ccc(C(=O)NC2CCC(CCN3CCc4ccc(S(C)(=O)=O)cc4CC3)CC2)cc1C(F)(F)F` (configuration not stated), the figure is 54%.
As for `C=CCn1c(Sc2ccc(C#N)c([N+](=O)[O-])c2)nnc1-c1ccc(Cl)cc1`, the figure is 13%; as for `Cc1ccc(C(=O)Nc2ccc(F)c(F)c2F)cc1S(=O)(=O)N1CCCCC1`, 3%.
Compound `O=C(Nc1cc(Cl)ccc1O)c1cc(-c2ccccc2O)no1` returned an Inhibition of 0%.

Values taken from ChEMBL document CHEMBL1157539, “Thousands of chemical starting points for antimalarial lead identification” (Nature, 2010).
